Results reported in PubChem BioAssay (Tox21).
Records with an inconclusive call do not appear. Where a call stands in place of a potency, no number is given. The source made the active and inactive calls. Unless noted, calls follow the shape of the dose curve; as a rule, active = well fitted curve in the direction sought with a large enough effect in the repeat runs; inconclusive = weak or mixed curves; inactive = no such curve, though single readings can be large; an effect the other way counts as inactive or inconclusive.

system: not listed separately; test: qHTS assay to identify small molecule antagonists of the retinoid-related orphan receptor gamma (ROR-gamma) signaling pathway - cell viability counter screen (AID 1159520); conditions: Tet-on RORgamma CHO cells viability, ATP luminescence, 16 h; series mostly up to 92.4 µM; also: nearly all actives have a fitted effect of over 50% in size
Procedure, shortened: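 Tet-on ROR gamma CHO cells were given compounds for 2 hr, then doxycycline hyclate at 1 uM final, and incubated 16 hr at 37 C. Viability was measured as ATP content by CellTiter-Glo luminescence.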

**Q.** For `CCCCOC(=O)c1ccccc1C(=O)OCC(CC)CCCC` (configuration not stated), which Potency is on record?
**A.** inactive

**Q.** Which Potency does the source give for `CC(=O)[C@@]1(O)CC[C@H]2[C@@H]3C[C@H](C)C4=CC(=O)CC[C@]4(C)[C@H]3CC[C@@]21C` here?
**A.** inactive

**Q.** For `O=C(Nc1ccccc1)OCC(CN1CCCCC1)OC(=O)Nc1ccccc1` (configuration not stated), which Potency is on record?
**A.** inactive

**Q.** With `CCOC(=O)C1=NN(c2ccccc2)C(=O)C1` as the compound, how does the Potency read?
**A.** inactive

**Q.** For `c1ccc(CNCc2ccccc2)cc1`, which Potency is on record?
**A.** inactive

**Q.** For `c1ccc(-c2nc[nH]c2-c2ccccc2)cc1`, which Potency is on record?
**A.** inactive

**Q.** With `CCCCOC(O)CC` (configuration not stated) as the compound, how does the Potency read?
**A.** inactive

**Q.** Which Potency does the source give for `CC(=O)/C=C/C1C(C)=CCCC1(C)C` (configuration not stated) here?
**A.** inactive

**Q.** Which Potency does the source give for `CCOc1nc2cccc(C(=O)O)c2n1Cc1ccc(-c2ccccc2-c2nn[nH]n2)cc1` here?
**A.** inactive

**Q.** Which Potency does the source give for `COc1ccc([C@@H]2Sc3ccccc3N(CCN(C)C)C(=O)[C@@H]2OC(C)=O)cc1` here?
**A.** inactive

**Q.** Which Potency does the source give for `CCN(CC)CCc1nc(-c2ccccc2)no1` here?
**A.** inactive

**Q.** With `O=C(O)/C=C/c1cnc[nH]1` as the compound, how does the Potency read?
**A.** inactive

**Q.** For `O=C(O)c1cn(C2CC2)c2cc(Cl)c(F)cc2c1=O`, which Potency is on record?
**A.** inactive

**Q.** Which Potency does the source give for `C[C@@H](C1=C(CCN(C)C)Cc2ccccc21)c1ccccn1` here?
**A.** inactive

**Q.** For `CCOc1ccc2[nH]cc(C(=O)NCc3ccccc3)c(=O)c2n1`, which Potency is on record?
**A.** inactive

**Q.** Which Potency does the source give for `CC(C)=CCCC(C)CC=O` (configuration not stated) here?
**A.** inactive

**Q.** With `OCCC1CCCCN1` (configuration not stated) as the compound, how does the Potency read?
**A.** inactive

**Q.** With `O=S1(=O)N=C(O)c2ccccc21` as the compound, how does the Potency read?
**A.** inactive

**Q.** For `CC(=O)Nc1ccc(/C=N/NC(N)=S)cc1`, which Potency is on record?
**A.** inactive

**Q.** For `CC(C)(C)c1ccc(OCC2CO2)cc1` (configuration not stated), which Potency is on record?
**A.** inactive

**Q.** With `CN(C)CCCNCCCN` as the compound, how does the Potency read?
**A.** inactive

**Q.** With `CC(C)(C)c1ccc(S)cc1` as the compound, how does the Potency read?
**A.** inactive

**Q.** Which Potency does the source give for `CCCCCCc1ccc(N)cc1` here?
**A.** inactive

**Q.** Which Potency does the source give for `N#Cc1c(F)cccc1F` here?
**A.** inactive

**Q.** For `CCCCCc1ccc(N)cc1`, which Potency is on record?
**A.** inactive

**Q.** For `O=C=NC1CCC(CC2CCC(N=C=O)CC2)CC1` (configuration not stated), which Potency is on record?
**A.** inactive

target: Nuclear receptor ROR-gamma (Homo sapiens) (UniProt P51449); test: qHTS assay to identify small molecule antagonists of the retinoid-related orphan receptor gamma (ROR-gamma) signaling pathway (AID 1159521; also: nearly all actives have a fitted effect of over 50% in size; also: potency is read from the fitted curve at half-maximal effect); conditions: Tet-on RORgamma CHO cells, RORE-luciferase, 16 h; series mostly up to 92.4 µM
Procedure, shortened: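 Luminescence readout (ONE-Glo, 30 min RT) after 16 h doxycycline induction; loss of signal scored as antagonism. CHO cells with TET-inducible RORγ and RORE-LUC reporter; compounds added 2 h before 1 uM final doxycycline.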

**Q.** For `C#CCOC(=O)[C@@H](C)Oc1ccc(Oc2ncc(Cl)cc2F)cc1`, which Potency is on record?
**A.** inactive

**Q.** Which Potency does the source give for `O=C(O)C(c1ccc(Cl)cc1)c1ccc(Cl)cc1` here?
**A.** inactive

**Q.** With `CCCCOC(=O)c1ccccc1C(=O)OCC(CC)CCCC` (configuration not stated) as the compound, how does the Potency read?
**A.** inactive

**Q.** Which Potency does the source give for `CC(=O)[C@@]1(O)CC[C@H]2[C@@H]3C[C@H](C)C4=CC(=O)CC[C@]4(C)[C@H]3CC[C@@]21C` here?
**A.** inactive

**Q.** With `CC(C)NCC(O)COc1ccc(CC(N)=O)cc1` (configuration not stated) as the compound, how does the Potency read?
**A.** inactive

**Q.** With `O=C(Nc1ccccc1)OCC(CN1CCCCC1)OC(=O)Nc1ccccc1` (configuration not stated) as the compound, how does the Potency read?
**A.** inactive

**Q.** Which Potency does the source give for `CCCCCCCCCCCCC(=O)O` here?
**A.** inactive

**Q.** Which Potency does the source give for `CCOC(=O)C1=NN(c2ccccc2)C(=O)C1` here?
**A.** inactive

**Q.** Which Potency does the source give for `Cc1cc(O)ccc1N` here?
**A.** 24.5 µM (active)

**Q.** Which Potency does the source give for `c1ccc(CNCc2ccccc2)cc1` here?
**A.** inactive

**Q.** Which Potency does the source give for `c1ccc(-c2nc[nH]c2-c2ccccc2)cc1` here?
**A.** inactive

**Q.** Which Potency does the source give for `CCOc1nc2cccc(C(=O)O)c2n1Cc1ccc(-c2ccccc2-c2nn[nH]n2)cc1` here?
**A.** inactive

**Q.** Which Potency does the source give for `COc1ccc([C@@H]2Sc3ccccc3N(CCN(C)C)C(=O)[C@@H]2OC(C)=O)cc1` here?
**A.** inactive

**Q.** For `CCN(CC)CCc1nc(-c2ccccc2)no1`, which Potency is on record?
**A.** inactive

**Q.** With `O=C(O)/C=C/c1cnc[nH]1` as the compound, how does the Potency read?
**A.** inactive

**Q.** Which Potency does the source give for `O=C(O)c1cn(C2CC2)c2cc(Cl)c(F)cc2c1=O` here?
**A.** inactive

**Q.** For `C[C@@H](C1=C(CCN(C)C)Cc2ccccc21)c1ccccn1`, which Potency is on record?
**A.** inactive

**Q.** For `CCOc1ccc2[nH]cc(C(=O)NCc3ccccc3)c(=O)c2n1`, which Potency is on record?
**A.** inactive

**Q.** Which Potency does the source give for `CNS(=O)(=O)Cc1ccc2[nH]cc(CCN(C)C)c2c1` here?
**A.** inactive

**Q.** For `OCCC1CCCCN1` (configuration not stated), which Potency is on record?
**A.** inactive

**Q.** For `O=S1(=O)N=C(O)c2ccccc21`, which Potency is on record?
**A.** inactive

**Q.** Which Potency does the source give for `CC(=O)Nc1ccc(/C=N/NC(N)=S)cc1` here?
**A.** inactive

**Q.** With `CC(C)(C)c1ccc(OCC2CO2)cc1` (configuration not stated) as the compound, how does the Potency read?
**A.** inactive

**Q.** For `CC(Cc1cccc(C(F)(F)F)c1)NCCOC(=O)c1ccccc1` (configuration not stated), which Potency is on record?
**A.** inactive

**Q.** With `CN(C)CCCNCCCN` as the compound, how does the Potency read?
**A.** inactive

**Q.** For `CC(C)(C)c1ccc(S)cc1`, which Potency is on record?
**A.** inactive

**Q.** Which Potency does the source give for `CC(C)NCC(O)c1cc(O)cc(O)c1` (configuration not stated) here?
**A.** inactive

**Q.** Which Potency does the source give for `CCCCCCCCCC(=O)OCC` here?
**A.** inactive

**Q.** With `CCCCCCc1ccc(N)cc1` as the compound, how does the Potency read?
**A.** inactive

**Q.** For `N#Cc1c(F)cccc1F`, which Potency is on record?
**A.** inactive

**Q.** For `CC(C)(C)C1CCCCC1O` (configuration not stated), which Potency is on record?
**A.** inactive

**Q.** With `O=C=NC1CCC(CC2CCC(N=C=O)CC2)CC1` (configuration not stated) as the compound, how does the Potency read?
**A.** inactive

**Q.** With `CCCCCCCCCCCCCCC1CO1` (configuration not stated) as the compound, how does the Potency read?
**A.** inactive

system: not listed separately; test: qHTS assay to identify small molecule agonists of the AP-1 signaling pathway - cell viability counter screen (AID 1159525; calls by dose curve; also: nearly all actives have a fitted effect of over 55% in size); conditions: ME-180 (cervical carcinoma) AP-1-bla cells viability, ATP luminescence, 5 h; series mostly up to 76.8 µM
Procedure, shortened: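 AP-1-bla ME-180 cells in Opti-MEM with 0.5% dialyzed FBS, compound exposure 5 h at 37 C in 15-point titration. Viability read in the same wells as ATP content by CellTiter-Glo luminescence, normalised to tetra-n-octylammonium bromide and DMSO controls.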

**Q.** Which Potency does the source give for `C#CCOC(=O)[C@@H](C)Oc1ccc(Oc2ncc(Cl)cc2F)cc1` here?
**A.** inactive

**Q.** For `O=C(O)C(c1ccc(Cl)cc1)c1ccc(Cl)cc1`, which Potency is on record?
**A.** inactive

**Q.** Which Potency does the source give for `CC(=O)[C@@]1(O)CC[C@H]2[C@@H]3C[C@H](C)C4=CC(=O)CC[C@]4(C)[C@H]3CC[C@@]21C` here?
**A.** inactive

**Q.** With `O=C(Nc1ccccc1)OCC(CN1CCCCC1)OC(=O)Nc1ccccc1` (configuration not stated) as the compound, how does the Potency read?
**A.** inactive

**Q.** Which Potency does the source give for `CCCCCCCCCCCCC(=O)O` here?
**A.** inactive

**Q.** Which Potency does the source give for `CCOC(=O)C1=NN(c2ccccc2)C(=O)C1` here?
**A.** inactive

**Q.** With `Cc1cc(O)ccc1N` as the compound, how does the Potency read?
**A.** inactive

**Q.** For `c1ccc(CNCc2ccccc2)cc1`, which Potency is on record?
**A.** inactive

**Q.** With `c1ccc(-c2nc[nH]c2-c2ccccc2)cc1` as the compound, how does the Potency read?
**A.** inactive

**Q.** With `CCCCOC(O)CC` (configuration not stated) as the compound, how does the Potency read?
**A.** inactive

**Q.** Which Potency does the source give for `CC(=O)/C=C/C1C(C)=CCCC1(C)C` (configuration not stated) here?
**A.** inactive

**Q.** Which Potency does the source give for `CCOc1nc2cccc(C(=O)O)c2n1Cc1ccc(-c2ccccc2-c2nn[nH]n2)cc1` here?
**A.** inactive

**Q.** For `O=C1CCCCCO1`, which Potency is on record?
**A.** inactive

**Q.** With `COc1ccc([C@@H]2Sc3ccccc3N(CCN(C)C)C(=O)[C@@H]2OC(C)=O)cc1` as the compound, how does the Potency read?
**A.** inactive

**Q.** Which Potency does the source give for `CCN(CC)CCc1nc(-c2ccccc2)no1` here?
**A.** inactive

**Q.** For `O=C(O)/C=C/c1cnc[nH]1`, which Potency is on record?
**A.** inactive

**Q.** For `O=C(O)c1cn(C2CC2)c2cc(Cl)c(F)cc2c1=O`, which Potency is on record?
**A.** inactive

**Q.** For `C[C@@H](C1=C(CCN(C)C)Cc2ccccc21)c1ccccn1`, which Potency is on record?
**A.** inactive

**Q.** For `CCOc1ccc2[nH]cc(C(=O)NCc3ccccc3)c(=O)c2n1`, which Potency is on record?
**A.** inactive

**Q.** Which Potency does the source give for `CC(C)=CCCC(C)CC=O` (configuration not stated) here?
**A.** inactive

**Q.** Which Potency does the source give for `CNS(=O)(=O)Cc1ccc2[nH]cc(CCN(C)C)c2c1` here?
**A.** inactive

**Q.** With `OCCC1CCCCN1` (configuration not stated) as the compound, how does the Potency read?
**A.** inactive

**Q.** Which Potency does the source give for `O=S1(=O)N=C(O)c2ccccc21` here?
**A.** inactive

**Q.** With `CC(=O)Nc1ccc(/C=N/NC(N)=S)cc1` as the compound, how does the Potency read?
**A.** inactive

**Q.** For `CC(C)(C)c1ccc(OCC2CO2)cc1` (configuration not stated), which Potency is on record?
**A.** inactive

**Q.** Which Potency does the source give for `CC(Cc1cccc(C(F)(F)F)c1)NCCOC(=O)c1ccccc1` (configuration not stated) here?
**A.** inactive

**Q.** Which Potency does the source give for `CN(C)CCCNCCCN` here?
**A.** inactive

**Q.** With `CC(C)NCC(O)c1cc(O)cc(O)c1` (configuration not stated) as the compound, how does the Potency read?
**A.** inactive

**Q.** For `N#Cc1c(F)cccc1F`, which Potency is on record?
**A.** inactive

**Q.** For `CC(C)(C)C1CCCCC1O` (configuration not stated), which Potency is on record?
**A.** inactive

**Q.** For `CCCCCc1ccc(N)cc1`, which Potency is on record?
**A.** inactive

**Q.** For `O=C=NC1CCC(CC2CCC(N=C=O)CC2)CC1` (configuration not stated), which Potency is on record?
**A.** inactive

**Q.** For `CCCCCCCCCCCCCCC1CO1` (configuration not stated), which Potency is on record?
**A.** inactive
